The results in this text go back to PMC7862700, “An all-to-all approach to the identification of sequence-specific readers for epigenetic DNA modifications on cytosine”.

Holding throughout (assay): DAPPL (digital affinity profiling via proximity ligation, sequencing); 10 mM Tris-HCl pH 7.5, 50 mM NaCl, 1 mM DTT, 4% glycerol, room temperature, 30 min; GST-TFs on glutathione beads, 16-mer random dsDNA library, 0.1% formaldehyde crosslink after washing; high values mean tight binding
Settings in all cases: protein: recombinant; tags: N-terminal GST; dsDNA, one strand shown

In one test the target is T1, FLI1 (Homo sapiens, UniProt Q01543 1-452).
T1 sequence: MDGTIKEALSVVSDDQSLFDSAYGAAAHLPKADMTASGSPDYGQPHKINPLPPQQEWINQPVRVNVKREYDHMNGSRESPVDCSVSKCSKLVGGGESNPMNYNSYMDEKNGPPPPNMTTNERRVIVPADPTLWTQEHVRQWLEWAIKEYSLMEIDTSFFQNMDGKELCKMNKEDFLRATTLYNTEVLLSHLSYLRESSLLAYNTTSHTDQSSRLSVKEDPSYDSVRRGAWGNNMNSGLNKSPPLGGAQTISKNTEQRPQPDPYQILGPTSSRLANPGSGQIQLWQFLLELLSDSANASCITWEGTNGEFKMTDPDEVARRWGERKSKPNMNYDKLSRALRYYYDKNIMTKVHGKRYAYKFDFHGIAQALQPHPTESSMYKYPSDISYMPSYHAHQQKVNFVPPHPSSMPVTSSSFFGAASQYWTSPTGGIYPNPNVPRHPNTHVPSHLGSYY
Summed up: (§1)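 A tag-only sample was pooled with DNA-barcoded human transcription factors that had been expressed in yeast as GST fusions and captured on glutathione beads. The pools were incubated for 30 min at room temperature with 200 nmole of a random double-stranded 16-mer DNA library in Tris/NaCl/DTT/glycerol buffer, then washed, crosslinked with 0.1% formaldehyde, proximity-ligated (BsaI/T4 ligase, 1 h, 37 °C), PCR-amplified and sequenced on an Illumina NextSeq500. Binding signal is each hexamer's read frequency for a factor divided by its frequency for the tag-only sample.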

Another test has as its target T2, ELK1 (Homo sapiens, UniProt P19419 1-428).
T2 sequence: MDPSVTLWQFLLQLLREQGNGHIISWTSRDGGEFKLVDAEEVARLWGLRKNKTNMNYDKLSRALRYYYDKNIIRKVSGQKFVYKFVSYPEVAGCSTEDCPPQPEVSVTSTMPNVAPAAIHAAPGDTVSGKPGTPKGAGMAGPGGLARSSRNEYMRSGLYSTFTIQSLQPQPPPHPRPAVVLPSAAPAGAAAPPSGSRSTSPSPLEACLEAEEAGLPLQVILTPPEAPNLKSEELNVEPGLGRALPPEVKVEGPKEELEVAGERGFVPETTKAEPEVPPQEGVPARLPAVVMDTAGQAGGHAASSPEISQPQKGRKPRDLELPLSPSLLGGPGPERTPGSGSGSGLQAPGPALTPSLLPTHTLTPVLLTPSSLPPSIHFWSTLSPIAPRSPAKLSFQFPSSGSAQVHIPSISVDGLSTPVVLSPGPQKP
The gist of the method:
as §1

For another test, the target named is T3, GABPA (Homo sapiens, UniProt Q06546 1-454).
T3 sequence: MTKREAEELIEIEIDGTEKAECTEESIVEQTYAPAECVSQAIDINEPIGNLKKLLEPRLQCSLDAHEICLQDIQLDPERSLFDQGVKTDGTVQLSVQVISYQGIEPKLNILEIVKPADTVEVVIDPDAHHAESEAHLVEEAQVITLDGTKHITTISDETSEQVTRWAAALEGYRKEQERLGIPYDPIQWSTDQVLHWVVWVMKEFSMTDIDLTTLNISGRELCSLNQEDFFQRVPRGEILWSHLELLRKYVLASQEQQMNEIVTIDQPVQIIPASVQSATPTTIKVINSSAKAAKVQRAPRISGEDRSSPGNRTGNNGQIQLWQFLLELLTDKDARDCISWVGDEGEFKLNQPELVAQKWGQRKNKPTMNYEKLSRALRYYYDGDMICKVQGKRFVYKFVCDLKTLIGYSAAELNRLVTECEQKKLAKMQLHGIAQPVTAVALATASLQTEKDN
Summed up: as §1

Another test deals with T4, ERG (Homo sapiens, UniProt P11308 1-479).
T4 sequence: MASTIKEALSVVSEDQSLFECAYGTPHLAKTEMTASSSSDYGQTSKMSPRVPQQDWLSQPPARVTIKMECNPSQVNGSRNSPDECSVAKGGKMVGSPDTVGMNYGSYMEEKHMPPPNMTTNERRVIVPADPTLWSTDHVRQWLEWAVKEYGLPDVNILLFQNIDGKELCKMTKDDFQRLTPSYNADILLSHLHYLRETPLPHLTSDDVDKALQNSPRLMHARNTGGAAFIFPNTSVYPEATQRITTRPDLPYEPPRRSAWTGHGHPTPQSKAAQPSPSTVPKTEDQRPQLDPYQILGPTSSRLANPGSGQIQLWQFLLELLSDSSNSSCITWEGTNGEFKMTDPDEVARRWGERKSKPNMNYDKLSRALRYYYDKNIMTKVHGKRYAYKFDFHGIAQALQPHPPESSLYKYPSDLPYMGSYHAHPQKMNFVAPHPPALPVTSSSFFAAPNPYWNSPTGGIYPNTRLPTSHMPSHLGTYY
The gist of the method:
as §1

A further test deals with ELF1 (Homo sapiens, UniProt P32519 1-619). Summed up:
as §1

A further test deals with T5, EHF (Homo sapiens, UniProt Q9NZC4 1-300).
T5 sequence: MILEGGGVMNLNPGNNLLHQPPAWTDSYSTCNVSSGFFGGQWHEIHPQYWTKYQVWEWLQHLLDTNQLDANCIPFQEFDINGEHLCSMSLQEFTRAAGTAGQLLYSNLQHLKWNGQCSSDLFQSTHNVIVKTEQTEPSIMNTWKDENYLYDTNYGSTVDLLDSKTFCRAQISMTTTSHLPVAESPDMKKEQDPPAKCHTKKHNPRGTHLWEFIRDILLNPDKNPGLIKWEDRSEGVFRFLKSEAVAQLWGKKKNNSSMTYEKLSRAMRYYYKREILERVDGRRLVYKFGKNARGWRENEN
The gist of the method: as §1

The next test addresses SPI1 (Homo sapiens, UniProt P17947 1-270). Summed up:
as §1

For a further test, the target named is SPIB (Homo sapiens, UniProt Q01892 1-262). The gist of the method:
as §1

The next test concerns the target T6, ELK3 (Homo sapiens, UniProt P41970 1-407).
T6 sequence: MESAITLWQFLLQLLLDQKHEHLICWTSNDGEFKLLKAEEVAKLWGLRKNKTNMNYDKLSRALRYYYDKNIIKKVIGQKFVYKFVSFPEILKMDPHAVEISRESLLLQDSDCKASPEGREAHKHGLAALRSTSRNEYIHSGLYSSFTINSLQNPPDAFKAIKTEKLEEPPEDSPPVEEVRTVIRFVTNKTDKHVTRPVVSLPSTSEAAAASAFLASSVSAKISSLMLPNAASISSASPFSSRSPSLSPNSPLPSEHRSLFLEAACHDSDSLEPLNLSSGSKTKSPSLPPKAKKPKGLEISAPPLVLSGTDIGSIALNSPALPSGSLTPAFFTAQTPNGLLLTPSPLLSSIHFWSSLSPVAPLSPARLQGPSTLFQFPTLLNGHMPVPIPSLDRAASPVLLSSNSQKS
Summed up:
as §1

Another test deals with T7, FEV (Homo sapiens, UniProt Q99581 1-238).
T7 sequence: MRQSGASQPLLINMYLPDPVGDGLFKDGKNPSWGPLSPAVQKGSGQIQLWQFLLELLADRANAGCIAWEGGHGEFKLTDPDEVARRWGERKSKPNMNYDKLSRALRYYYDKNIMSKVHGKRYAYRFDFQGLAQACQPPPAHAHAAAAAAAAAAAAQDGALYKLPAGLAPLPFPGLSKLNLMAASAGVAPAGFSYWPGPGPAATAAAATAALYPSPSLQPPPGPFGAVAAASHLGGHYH
The gist of the method:
as §1

A further test has as its target ETV5 (Homo sapiens, UniProt P41161 1-510). The gist of the method:
as §1

The target of the next test is T8, SPIC (Homo sapiens, UniProt Q8N5J4 1-248).
T8 sequence: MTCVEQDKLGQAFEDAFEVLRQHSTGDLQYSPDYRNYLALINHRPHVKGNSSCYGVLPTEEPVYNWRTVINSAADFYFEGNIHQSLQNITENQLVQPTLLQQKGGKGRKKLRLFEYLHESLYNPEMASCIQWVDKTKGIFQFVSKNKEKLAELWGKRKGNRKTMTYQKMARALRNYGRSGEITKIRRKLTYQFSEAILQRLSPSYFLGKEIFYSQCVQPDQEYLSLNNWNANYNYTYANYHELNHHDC
The gist of the method: as §1

Another test concerns the target ELF4 (Homo sapiens, UniProt Q99607 1-663). The gist of the method: as §1
The target of another test is T9, ELK4 (Homo sapiens, UniProt P28324-2 1-405).
T9 sequence: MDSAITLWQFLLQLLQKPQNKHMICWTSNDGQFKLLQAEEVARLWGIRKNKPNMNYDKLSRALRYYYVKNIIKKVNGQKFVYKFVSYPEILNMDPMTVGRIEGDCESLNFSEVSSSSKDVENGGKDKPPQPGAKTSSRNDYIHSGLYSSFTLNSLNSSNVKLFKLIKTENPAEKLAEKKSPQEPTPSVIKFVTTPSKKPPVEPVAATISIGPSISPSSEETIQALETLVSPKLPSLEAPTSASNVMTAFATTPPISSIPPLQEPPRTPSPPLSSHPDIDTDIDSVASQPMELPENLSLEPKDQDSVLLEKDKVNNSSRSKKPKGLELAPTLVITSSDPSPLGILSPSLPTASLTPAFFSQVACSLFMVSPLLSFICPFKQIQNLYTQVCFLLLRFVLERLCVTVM
Summed up: as §1

A further test deals with T10, ETV2 (Homo sapiens, UniProt O00321 1-342).
T10 sequence: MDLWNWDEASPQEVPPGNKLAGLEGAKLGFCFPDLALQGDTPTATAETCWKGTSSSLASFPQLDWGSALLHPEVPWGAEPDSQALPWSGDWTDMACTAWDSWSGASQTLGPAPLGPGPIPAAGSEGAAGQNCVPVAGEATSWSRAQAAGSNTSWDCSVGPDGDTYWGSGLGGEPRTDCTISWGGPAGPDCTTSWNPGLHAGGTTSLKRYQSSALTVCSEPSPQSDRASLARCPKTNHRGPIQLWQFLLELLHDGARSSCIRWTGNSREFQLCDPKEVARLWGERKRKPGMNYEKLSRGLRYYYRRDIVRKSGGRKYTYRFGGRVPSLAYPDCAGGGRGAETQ
The gist of the method:
as §1

The next test concerns the target T11, ELF3 (Homo sapiens, UniProt P78545 1-371).
T11 sequence: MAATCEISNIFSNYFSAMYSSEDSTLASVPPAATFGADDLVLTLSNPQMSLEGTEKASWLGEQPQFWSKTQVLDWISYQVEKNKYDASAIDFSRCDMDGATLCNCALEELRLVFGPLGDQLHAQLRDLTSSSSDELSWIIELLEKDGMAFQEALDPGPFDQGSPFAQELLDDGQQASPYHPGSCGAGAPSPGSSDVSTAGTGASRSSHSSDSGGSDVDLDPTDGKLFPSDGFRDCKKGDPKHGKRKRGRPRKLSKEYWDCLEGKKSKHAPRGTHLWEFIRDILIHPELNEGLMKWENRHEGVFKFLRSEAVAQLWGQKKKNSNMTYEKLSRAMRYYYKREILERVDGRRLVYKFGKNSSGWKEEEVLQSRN
Summed up:
as §1

In another test the target is ETV1 (Homo sapiens, UniProt P50549 1-477). The gist of the method: as §1
Chain of ETV1 (P50549 whole entry): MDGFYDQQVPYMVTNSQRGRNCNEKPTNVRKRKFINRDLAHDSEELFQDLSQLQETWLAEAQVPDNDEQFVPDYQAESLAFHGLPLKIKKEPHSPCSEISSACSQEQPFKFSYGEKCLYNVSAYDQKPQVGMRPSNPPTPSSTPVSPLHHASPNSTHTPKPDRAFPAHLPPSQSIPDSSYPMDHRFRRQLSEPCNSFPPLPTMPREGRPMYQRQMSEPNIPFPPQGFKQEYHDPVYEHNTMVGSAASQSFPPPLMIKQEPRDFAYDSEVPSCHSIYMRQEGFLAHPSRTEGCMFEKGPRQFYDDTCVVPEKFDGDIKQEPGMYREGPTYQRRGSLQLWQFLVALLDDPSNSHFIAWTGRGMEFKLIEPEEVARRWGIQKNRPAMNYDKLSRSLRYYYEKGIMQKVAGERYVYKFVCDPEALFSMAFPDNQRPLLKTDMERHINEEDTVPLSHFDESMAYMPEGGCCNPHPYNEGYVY

Chain of ELF1 (P32519 whole entry): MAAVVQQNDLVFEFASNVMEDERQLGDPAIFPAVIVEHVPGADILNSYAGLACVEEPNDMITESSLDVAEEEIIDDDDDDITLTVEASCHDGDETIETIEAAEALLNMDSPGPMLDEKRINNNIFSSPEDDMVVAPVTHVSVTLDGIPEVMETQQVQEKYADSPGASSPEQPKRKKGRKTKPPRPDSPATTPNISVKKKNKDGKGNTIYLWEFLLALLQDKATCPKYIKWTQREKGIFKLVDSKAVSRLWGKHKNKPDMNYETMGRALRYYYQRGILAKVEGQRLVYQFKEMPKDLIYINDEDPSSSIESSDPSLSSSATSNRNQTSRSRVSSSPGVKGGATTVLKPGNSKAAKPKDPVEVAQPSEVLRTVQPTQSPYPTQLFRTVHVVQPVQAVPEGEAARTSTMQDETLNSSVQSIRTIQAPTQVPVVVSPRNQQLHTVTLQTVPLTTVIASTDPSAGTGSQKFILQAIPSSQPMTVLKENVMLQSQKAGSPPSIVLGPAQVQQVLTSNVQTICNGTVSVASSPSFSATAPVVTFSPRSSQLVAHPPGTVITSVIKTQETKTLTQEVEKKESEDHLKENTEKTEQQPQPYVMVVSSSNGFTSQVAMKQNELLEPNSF
Chain of ELF4 (Q99607 whole entry): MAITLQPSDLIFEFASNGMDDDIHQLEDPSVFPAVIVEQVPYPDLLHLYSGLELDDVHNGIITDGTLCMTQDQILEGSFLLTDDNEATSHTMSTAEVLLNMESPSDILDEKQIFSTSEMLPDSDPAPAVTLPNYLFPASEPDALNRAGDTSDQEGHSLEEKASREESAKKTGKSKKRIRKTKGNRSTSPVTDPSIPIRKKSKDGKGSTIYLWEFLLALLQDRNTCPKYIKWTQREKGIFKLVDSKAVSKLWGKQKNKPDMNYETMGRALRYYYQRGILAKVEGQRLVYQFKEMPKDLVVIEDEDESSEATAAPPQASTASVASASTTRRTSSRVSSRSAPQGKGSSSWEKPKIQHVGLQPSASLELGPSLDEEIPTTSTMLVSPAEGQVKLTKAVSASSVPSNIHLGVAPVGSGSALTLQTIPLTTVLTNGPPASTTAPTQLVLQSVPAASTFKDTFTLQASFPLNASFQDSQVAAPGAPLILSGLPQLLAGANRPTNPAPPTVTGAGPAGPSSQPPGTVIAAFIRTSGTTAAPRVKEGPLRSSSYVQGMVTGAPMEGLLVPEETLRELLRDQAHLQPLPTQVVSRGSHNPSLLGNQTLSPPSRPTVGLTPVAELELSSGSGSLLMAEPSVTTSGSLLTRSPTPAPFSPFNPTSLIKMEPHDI
Chain of SPIB (Q01892 whole entry): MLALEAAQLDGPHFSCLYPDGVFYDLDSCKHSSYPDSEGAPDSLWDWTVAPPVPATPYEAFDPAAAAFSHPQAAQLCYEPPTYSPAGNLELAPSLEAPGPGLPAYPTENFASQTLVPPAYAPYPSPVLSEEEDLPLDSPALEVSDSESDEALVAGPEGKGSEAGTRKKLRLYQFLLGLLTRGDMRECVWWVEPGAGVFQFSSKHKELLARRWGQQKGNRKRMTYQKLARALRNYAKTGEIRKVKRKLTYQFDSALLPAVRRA
Chain of ETV5 (P41161 whole entry): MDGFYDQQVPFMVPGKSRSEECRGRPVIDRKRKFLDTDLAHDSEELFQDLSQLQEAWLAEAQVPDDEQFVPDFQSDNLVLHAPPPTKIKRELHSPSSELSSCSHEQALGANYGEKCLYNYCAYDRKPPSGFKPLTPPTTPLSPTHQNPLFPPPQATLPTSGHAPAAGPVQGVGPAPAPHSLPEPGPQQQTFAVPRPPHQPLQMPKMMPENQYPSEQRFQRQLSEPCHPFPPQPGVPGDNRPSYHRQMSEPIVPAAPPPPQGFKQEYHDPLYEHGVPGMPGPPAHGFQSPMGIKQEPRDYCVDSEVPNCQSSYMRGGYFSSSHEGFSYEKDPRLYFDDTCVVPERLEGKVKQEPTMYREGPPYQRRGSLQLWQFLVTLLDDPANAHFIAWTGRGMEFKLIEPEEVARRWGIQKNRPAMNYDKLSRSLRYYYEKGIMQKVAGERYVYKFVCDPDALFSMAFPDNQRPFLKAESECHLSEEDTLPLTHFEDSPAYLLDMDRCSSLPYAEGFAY

For the sequence CCGCCG, the binding signal with FLI1 is 1.29 fold enrichment (6-mer frequency, TF over GST control); in the test with ELK1, 1.4 fold enrichment (6-mer frequency, TF over GST control); with GABPA, 1.41 fold enrichment (6-mer frequency, TF over GST control); in the test with ERG it was 1.37 fold enrichment (6-mer frequency, TF over GST control); with ELF1, 1.26 fold enrichment (6-mer frequency, TF over GST control); in the test with EHF it was 1.34 fold enrichment (6-mer frequency, TF over GST control). Further, the binding signal was 1.27 fold enrichment (6-mer frequency, TF over GST control) with SPI1; 1.16 fold enrichment (6-mer frequency, TF over GST control) with SPIB; 1.26 fold enrichment (6-mer frequency, TF over GST control) with ELK3; 1.55 fold enrichment (6-mer frequency, TF over GST control) in the test with FEV; 1.25 fold enrichment (6-mer frequency, TF over GST control) in the test with ETV5; 1.22 fold enrichment (6-mer frequency, TF over GST control) with SPIC. Also, the binding signal is 1.29 fold enrichment (6-mer frequency, TF over GST control) in the test with ELF4; 1.27 fold enrichment (6-mer frequency, TF over GST control) with ELK4; 1.11 fold enrichment (6-mer frequency, TF over GST control) in the test with ETV2; 1.23 fold enrichment (6-mer frequency, TF over GST control) with ELF3; 1.25 fold enrichment (6-mer frequency, TF over GST control) in the test with ETV1.
Take GACATC: the binding signal is 1.36 fold enrichment (6-mer frequency, TF over GST control) in the test with FLI1; 1.4 fold enrichment (6-mer frequency, TF over GST control) with ELK1; 1.31 fold enrichment (6-mer frequency, TF over GST control) in the test with GABPA; 1.27 fold enrichment (6-mer frequency, TF over GST control) with ERG; 1.21 fold enrichment (6-mer frequency, TF over GST control) with ELF1; 1.35 fold enrichment (6-mer frequency, TF over GST control) in the test with EHF. In addition, the binding signal was 1.26 fold enrichment (6-mer frequency, TF over GST control) with SPI1; 1.3 fold enrichment (6-mer frequency, TF over GST control) in the test with SPIB; 1.38 fold enrichment (6-mer frequency, TF over GST control) with ELK3; 1.73 fold enrichment (6-mer frequency, TF over GST control) with FEV; 1.3 fold enrichment (6-mer frequency, TF over GST control) with ETV5; 1.26 fold enrichment (6-mer frequency, TF over GST control) with SPIC. The binding signal with ELF4 was 1.26 fold enrichment (6-mer frequency, TF over GST control); with ELK4 it was 1.34 fold enrichment (6-mer frequency, TF over GST control); with ETV2 it was 1.31 fold enrichment (6-mer frequency, TF over GST control); with ELF3, 1.23 fold enrichment (6-mer frequency, TF over GST control); with ETV1, 1.33 fold enrichment (6-mer frequency, TF over GST control).
